Experimental findings from PubChem BioAssay (Tox21) are described below.

Molecules are shown by their SMILES. Where “and” joins values, the source holds several entries; their conditions need not be identical. Equal values may be shown once. Records with an inconclusive call do not appear. Calls of active or inactive are those of the source. Unless noted, calls follow the shape of the full dose curve.

A short description of test [1]: Nuclear factor erythroid 2-related factor 2/antioxidant responsive element (Nrf2/ARE) small molecule agonists: qHTS cell viability counter screen in human keratinocytes (AID 1919968; active = well fitted curve in the direction sought with a large enough effect in the repeat runs; an effect the other way counts as inactive or inconclusive; also: nearly all actives have a fitted effect of over 55% in size; also: potency is read from the fitted curve at half-maximal effect). A digest of the protocol: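 Stably transfected HaCaT (KeratinoSens), 1,500/well. Test agents in DMSO were applied for 23 h, 37 C/5% CO2. CellTiter-Fluor was incubated 1 h before the fluorescence read.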
(qHTS replaces the single test concentration by a dilution series.)

Test [2] addresses Gonadotropin-releasing hormone receptor (Homo sapiens) (UniProt P30968). Put plainly: Human gonadotropin-releasing hormone receptor (GnRHR) small molecule agonists, calcium flux assay in GnRHR-HEK293 cells (AID 1920063). Also: nearly all actives have a fitted effect of over 35% in size. A digest of the protocol:
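Stable human GnRHR HEK293 line. 18 h plating, then calcium dye for 1 h at 37 C. Agonist-mode compound addition from DMSO stocks; fluorescence monitored 3 min.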

Test [3] deals with KiSS-1 receptor (Homo sapiens) (UniProt Q969F8). Nature of the test: Human kisspeptin (KISS1R) small molecule agonists, calcium flux assay in KISS1R-HEK293 cells (AID 1920064; active = well fitted curve in the direction sought with a large enough effect in the repeat runs; an effect the other way counts as inactive or inconclusive). A digest of the protocol:
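After overnight (18 h) culture at 37 C/5% CO2, human KISS1R-HEK293 cells received calcium dye for 1 h, then test compound; emission at 540 nm (excitation 480 nm) was tracked for 3 min.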

Test [4] can be described thus: G protein-coupled receptor (GPCR) small molecule agonists, calcium flux assay: HEK293 wild type cell line counter screen (AID 1920065). A digest of the protocol: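 Following 18 h incubation at 37 C/5% CO2, plates got calcium dye for 1 h; compounds, ATP or DMSO were then pinned in and fluorescence followed kinetically (480/540 nm).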
The nature of test [5]: p53 small molecule agonists, cell-based qHTS assay with human liver microsomes (AID 1963577).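 Also: p53 response element beta-lactamase reporter cells with liver microsomes plus NADPH.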 A digest of the protocol:
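With metabolic activation: human liver microsomes (0.5 mg/mL final) plus NADPH (0.5 mg/mL final) added alongside compounds to p53RE-bla cells; 16 h 37 C exposure; beta-lactamase read by LiveBLAzer fluorescence.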

Test [6] is described as follows: p53 small molecule agonists, cell-based qHTS assay with rat liver microsomes (AID 1963578). A digest of the protocol: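 Metabolic activation by rat liver microsomes and NADPH, each 0.5 mg/mL final, added right after compounds to p53RE-bla reporter cells (4,000/well, plated 5 h earlier). 16 h at 37 C, then LiveBLAzer substrate for 2 h at room temperature in the dark; fluorescence read-out.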

Test [7] in a line: p53 small molecule agonists, cell-based qHTS assay with human liver microsomes: qHTS cell viability counter screen (AID 1963579). Also: nearly all actives have a fitted effect of over 45% in size. Also: potency is read from the fitted curve at half-maximal effect. A digest of the protocol:
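Metabolic activation used human liver microsomes and NADPH, both 0.5 mg/mL final, over 16 hours at 37 C on p53RE-bla cells (4,000/well). Cytotoxicity measured by CellTiter-Glo luminescence, 30 min at room temperature.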

The nature of test [8]: p53 small molecule agonists, cell-based qHTS assay with rat liver microsomes: qHTS cell viability counter screen (AID 1963580). Also: nearly all actives have a fitted effect of over 45% in size. A digest of the protocol: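 Counter screen for cytotoxicity under metabolic activation: rat liver microsomes and NADPH, 0.5 mg/mL final each, added with compounds to p53RE-bla HCT-116 cells; 16 h at 37 C, then ATP luminescence read.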
A short description of test [9]: p53 small molecule agonists, cell-based qHTS assay: qHTS cell viability counter screen (AID 1963581). Also: nearly all actives have a fitted effect of over 45% in size. Also: potency is read from the fitted curve at half-maximal effect. A digest of the protocol: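 qHTS counter screen: 16 h compound exposure at 37 C of p53RE-bla HCT-116 cells (4,000 per well, seeded 5 h prior), cell viability by ATP luminescence.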
A short description of test [10]: p53 small molecule agonists, cell-based qHTS assay (AID 1963582; active = well fitted activation curve with a large enough effect in the signal ratio in the repeat runs, not every such curve was filed as active; the % refers to the signal ratio). A digest of the protocol: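 Measured: fluorescence from cleaved LiveBLAzer substrate. System: p53RE-bla cells, 16 h compound treatment at 37 C, 2 h substrate step at room temperature.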
Test [11] addresses 5-hydroxytryptamine receptor 2A (Homo sapiens) (UniProt P28223). Nature of the test: 5-hydroxytryptamine receptor 2A (HTR2A) small molecule antagonists, cell-based qHTS assay (AID 1963586). Also: nearly all actives have a fitted effect of over 45% in size. A digest of the protocol:
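CHO cells stably expressing human HTR2A were plated for 18 h at 37 C, then loaded with calcium dye for 1 h. Compounds were preincubated 5 min at room temperature before DOI (4 nM solution) was added. Kinetic fluorescence was read for 3 min.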

The target of test [12] is Muscarinic acetylcholine receptor M1 (Homo sapiens) (UniProt P11229). Put plainly: Cholinergic receptor muscarinic 1 (CHRM1) small molecule antagonists, cell-based qHTS assay (AID 1963588). Also: nearly all actives have a fitted effect of over 40% in size. A digest of the protocol:
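Compounds were tested at 15 concentrations in three independent runs. Dye-loaded CHRM1-CHO cells were exposed 5 min at room temperature before stimulation by acetylcholine added at 50nM. Intracellular calcium was read kinetically on FDSS for 3 min.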

For test [13] the target is unchanged. Put plainly: Cholinergic receptor muscarinic 1 (CHRM1) small molecule agonists, cell-based qHTS assay (AID 1963589). Also: nearly all actives have a fitted effect of over 35% in size. A digest of the protocol: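 Kinetic fluorescence (1 s intervals) of calcium-sensitive dye in human M1 CHO cells after compound addition; cells pre-incubated 18 h at 37 C/5% CO2 and dye-loaded 1 h.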
The nature of test [14]: cAMP Responsive Elements (CRE) small molecule agonists, cell-based qHTS assay (AID 1963590). A digest of the protocol:
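Test agents in DMSO were incubated 3 h at 37 C/5% CO2 with CRE-bla HEK 293T cells seeded 18 h earlier; LiveBLAzer B/G FRET substrate was added and read after 2 h at room temperature.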

Test [15] in a line: cAMP Responsive Elements (CRE) small molecule antagonists, cell-based qHTS assay (AID 1963591; active = well fitted inhibition curve with a large enough effect in the signal ratio in the repeat runs, not every such curve was filed as active; the % refers to the signal ratio). A digest of the protocol:
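Reporter line CRE-bla HEK 293T in dialyzed-FBS DMEM; cells preincubated 18 h, treated 3 h with compound plus NKH477 (0.25 uM final); LiveBLAzer FRET, 2 h RT.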

The target of test [16] is Beta-2 adrenergic receptor (Homo sapiens) (UniProt P07550). Put plainly: Adrenergic beta2 receptor (ADRB2) small molecule antagonists, cell-based qHTS assay (AID 1963592). Also: series mostly up to about 92 µM; nearly all actives have a fitted effect of over 50% in size. A digest of the protocol: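 Assay format: CHO-ADRB2 cells, 18-20hr seeding at 37C/5% CO2, then compound plus 1nM isoproterenol agonist mix for 0.5hr RT. Homogeneous time-resolved fluorescence cAMP detection after 1hr, expressed as 665/615 nm ratio.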

For test [17] the target is unchanged. Put plainly: Adrenergic beta2 receptor (ADRB2) small molecule agonists, cell-based qHTS assay (AID 1963593).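 Also: CHO cells stably overexpressing human ADRB2.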 A digest of the protocol:
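CHO cells stably over-expressing ADRB2 were plated overnight at 37C, then dosed with compounds plus a stimulation mix containing 100uM IBMX and 25uM Ro-20-1724 for 0.5hr at room temperature. cAMP was measured by HTRF competition, 1hr.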

In test [18] the target is D(2) dopamine receptor (Homo sapiens) (UniProt P14416). Nature of the test: Dopamine D2 receptor (DRD2) small molecule agonists, cell-based qHTS assay (AID 1963594). Also: nearly all actives have a fitted effect of over 35% in size. A digest of the protocol: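 HEK293 cells stably expressing DRD2 were cultured 24 h at 37 C, then given Ro20-1724 (0.1 mM final) and compounds for 10 min at room temperature. NKH477 (200nM) was then added for 30 min. cAMP was read by HTRF.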

For test [19] the target is unchanged. Put plainly: Dopamine D2 receptor (DRD2) small molecule antagonists, cell-based qHTS assay (AID 1963595; active = well fitted inhibition curve with a large enough effect in the signal ratio in the repeat runs, with a control signal flat; the % refers to the signal ratio). A digest of the protocol:
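Antagonist mode in DRD2-HEK293 cells: after compound addition with 0.1 mM Ro20-1724, cells received quinpirole (12 nM) and NKH477 (200 nM) for 30 min at room temperature; HTRF cAMP read after 1 h detection.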

In test [20] the target is 5-hydroxytryptamine receptor 2A (Homo sapiens) (UniProt P28223). Nature of the test: 5-hydroxytryptamine receptor 2A (HTR2A) small molecule agonists, cell-based qHTS assay (AID 1963587). Also: nearly all actives have a fitted effect of over 30% in size. A digest of the protocol: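 HTR2A-CHO cells, plated 18 h at 37 C/5% CO2, dye-loaded 1 h at 37 C; compounds in DMSO added by pin tool (agonist mode). Intracellular calcium flux read as kinetic fluorescence on FDSS over 2 min at 1 s intervals.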
Sequence of 5-hydroxytryptamine receptor 2A (Homo sapiens) (P28223 whole entry, looked up): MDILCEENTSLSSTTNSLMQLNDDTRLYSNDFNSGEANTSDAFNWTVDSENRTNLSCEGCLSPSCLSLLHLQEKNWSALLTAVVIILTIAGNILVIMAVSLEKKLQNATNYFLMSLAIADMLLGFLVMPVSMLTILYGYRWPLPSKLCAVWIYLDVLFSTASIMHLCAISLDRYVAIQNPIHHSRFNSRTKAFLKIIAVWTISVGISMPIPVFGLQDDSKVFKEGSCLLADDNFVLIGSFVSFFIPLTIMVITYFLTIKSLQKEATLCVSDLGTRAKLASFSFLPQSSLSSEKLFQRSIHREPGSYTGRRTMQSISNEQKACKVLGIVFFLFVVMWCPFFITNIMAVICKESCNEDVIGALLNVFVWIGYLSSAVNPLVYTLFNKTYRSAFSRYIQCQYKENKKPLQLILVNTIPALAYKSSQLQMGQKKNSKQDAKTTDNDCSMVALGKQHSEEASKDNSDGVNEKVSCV

Sequence of D(2) dopamine receptor (Homo sapiens) (P14416 whole entry, looked up): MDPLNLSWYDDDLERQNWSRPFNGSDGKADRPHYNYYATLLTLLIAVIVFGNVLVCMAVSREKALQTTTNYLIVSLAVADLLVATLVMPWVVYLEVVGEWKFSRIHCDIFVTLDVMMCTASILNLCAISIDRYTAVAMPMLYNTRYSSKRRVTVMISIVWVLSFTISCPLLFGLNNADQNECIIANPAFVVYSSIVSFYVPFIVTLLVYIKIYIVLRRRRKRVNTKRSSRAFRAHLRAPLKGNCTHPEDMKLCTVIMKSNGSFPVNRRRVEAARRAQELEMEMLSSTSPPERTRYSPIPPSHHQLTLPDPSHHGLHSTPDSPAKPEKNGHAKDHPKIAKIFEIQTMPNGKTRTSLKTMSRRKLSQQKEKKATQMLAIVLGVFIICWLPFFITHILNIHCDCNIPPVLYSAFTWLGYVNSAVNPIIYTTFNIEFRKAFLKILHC
Sequence of KiSS-1 receptor (Homo sapiens) (Q969F8 whole entry, looked up): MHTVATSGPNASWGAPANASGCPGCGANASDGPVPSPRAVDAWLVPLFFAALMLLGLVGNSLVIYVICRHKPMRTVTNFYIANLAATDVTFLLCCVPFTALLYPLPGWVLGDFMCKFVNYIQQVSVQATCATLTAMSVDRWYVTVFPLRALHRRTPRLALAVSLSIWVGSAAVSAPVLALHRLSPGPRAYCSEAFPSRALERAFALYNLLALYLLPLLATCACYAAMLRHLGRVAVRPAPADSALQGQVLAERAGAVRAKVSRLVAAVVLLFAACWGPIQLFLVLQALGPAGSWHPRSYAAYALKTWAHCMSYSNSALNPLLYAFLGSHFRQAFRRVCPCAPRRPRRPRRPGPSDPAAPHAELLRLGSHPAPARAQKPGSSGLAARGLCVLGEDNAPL
Sequence of Muscarinic acetylcholine receptor M1 (Homo sapiens) (P11229 whole entry, looked up): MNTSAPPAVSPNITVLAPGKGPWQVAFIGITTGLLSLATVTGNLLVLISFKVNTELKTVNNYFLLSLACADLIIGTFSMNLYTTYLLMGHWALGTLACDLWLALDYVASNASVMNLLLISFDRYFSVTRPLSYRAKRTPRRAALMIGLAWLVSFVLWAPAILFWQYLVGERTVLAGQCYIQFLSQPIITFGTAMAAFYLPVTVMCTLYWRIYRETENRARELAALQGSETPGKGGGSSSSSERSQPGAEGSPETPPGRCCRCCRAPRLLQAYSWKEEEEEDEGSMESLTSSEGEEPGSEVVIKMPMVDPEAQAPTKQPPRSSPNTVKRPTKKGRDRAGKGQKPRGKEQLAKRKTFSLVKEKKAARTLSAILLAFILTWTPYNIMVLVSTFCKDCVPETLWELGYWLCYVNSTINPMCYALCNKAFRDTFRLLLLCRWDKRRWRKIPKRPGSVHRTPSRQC
Sequence of Beta-2 adrenergic receptor (Homo sapiens) (P07550 whole entry, looked up): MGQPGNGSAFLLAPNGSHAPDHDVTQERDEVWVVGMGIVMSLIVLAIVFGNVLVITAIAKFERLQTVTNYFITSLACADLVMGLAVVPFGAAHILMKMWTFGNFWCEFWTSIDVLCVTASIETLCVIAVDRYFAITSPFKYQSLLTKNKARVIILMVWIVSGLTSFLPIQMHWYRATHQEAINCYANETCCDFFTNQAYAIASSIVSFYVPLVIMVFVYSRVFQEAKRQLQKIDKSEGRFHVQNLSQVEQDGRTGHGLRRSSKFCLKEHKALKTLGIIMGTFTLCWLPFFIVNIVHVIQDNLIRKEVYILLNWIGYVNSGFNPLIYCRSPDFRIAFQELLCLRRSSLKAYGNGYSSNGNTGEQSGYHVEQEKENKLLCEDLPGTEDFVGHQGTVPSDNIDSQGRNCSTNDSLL
Sequence of Gonadotropin-releasing hormone receptor (Homo sapiens) (P30968 whole entry, looked up): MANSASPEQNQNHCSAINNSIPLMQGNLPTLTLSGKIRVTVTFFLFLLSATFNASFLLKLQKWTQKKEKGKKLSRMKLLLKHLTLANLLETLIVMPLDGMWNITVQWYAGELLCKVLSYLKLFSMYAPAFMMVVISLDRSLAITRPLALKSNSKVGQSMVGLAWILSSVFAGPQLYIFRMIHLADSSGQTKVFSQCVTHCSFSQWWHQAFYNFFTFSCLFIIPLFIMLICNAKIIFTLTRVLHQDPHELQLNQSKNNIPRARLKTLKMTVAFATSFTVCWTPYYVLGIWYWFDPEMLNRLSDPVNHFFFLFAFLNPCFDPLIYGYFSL

For `c1ccc2cc3c(ccc4ccccc43)cc2c1`, the Potency entry in test [1], in test [2], in test [3], in test [4], in [5] and in [6] was “inactive” each time. Moreover, the Potency entry in test [7], in test [8], in test [9], in test [10], in test [11] and in [12] was “inactive” each time. For the same molecule, the Potency result in test [13], in test [14], in test [15], in [16], in test [17] and in [18] was “inactive” each time. Besides, in test [19], the Potency entry was “inactive”.

Turning to `CN(C)CCOC(=O)COc1ccc(Cl)cc1`, the Potency entry in test [1], in [2], in test [3], in test [4], in [5] and in test [6] was “inactive” throughout. For the same molecule, the Potency result in test [7], in test [8], in [9], in test [10], in test [11] and in test [20] was “inactive” each time. In addition, the Potency entry in test [12], in test [13], in test [15], in test [16], in [17] and in [19] was “inactive” in each case.

For `CCCCCCCCCCCCc1ccccc1O`, the Potency is 21.4 µM (active) and 24.3 µM (active) in [1]; 18 µM (active) and 20.4 µM (active) in test [7]; 14.3 µM (active) and 18.2 µM (active) in test [9]. For the same molecule, the Potency result in test [2], in test [3], in test [4], in test [5], in test [6] and in test [8] was “inactive” in each case. The Potency result in test [11], in test [12], in [13], in test [18] and in test [19] was “inactive” in each case.

`NCCS(=O)(=O)O`: the Potency entry in test [1], in test [2], in test [3], in test [4], in [5] and in test [6] was “inactive” in each case. The Potency entry in test [7], in test [8], in test [9], in [10], in test [11] and in test [20] was “inactive” throughout. The Potency result in test [12], in test [13], in [14], in test [15], in [17] and in test [18] was “inactive” each time. In addition, the Potency result in test [19] was “inactive”.

Regarding `CCOC(=O)c1ccc(O)cc1`, the Potency result in [1], in test [2], in [3], in [4], in test [5] and in test [6] was “inactive” in each case. Also, the Potency result in test [7], in test [8], in [10], in [11], in test [20] and in [12] was “inactive” each time. For the same molecule, the Potency result in test [13], in test [14], in test [15], in test [16], in test [18] and in test [19] was “inactive” in each case.

Turning to `Nc1ccccc1[N+](=O)[O-]`, the Potency entry in [1], in test [2], in test [3], in test [4], in test [5] and in test [6] was “inactive” throughout. The Potency result in test [7], in test [8], in [9], in test [10], in test [11] and in test [12] was “inactive” each time. Further, the Potency entry in test [13], in test [14], in test [15], in [16], in [17] and in [18] was “inactive” throughout. Further, the Potency result in [19] is “inactive”.

Take `C=CCCCCCCCCCC`: the Potency result in test [1], in [2], in test [3], in test [4], in test [5] and in test [6] was “inactive” in each case. The Potency entry in test [7], in test [8], in test [9], in [10], in test [11] and in test [20] was “inactive” each time. Moreover, the Potency entry in [12], in [13], in test [15], in test [16], in test [18] and in [19] was “inactive” in each case.
